Measurements reported in PubChem BioAssay (EPA / NIEHS).
Several values for one entry are separate records, joined by “and”; a condition that tells them apart may be missing. Identical values can stand only once. A structure can be active in one record and inactive in another. Activity calls are given as the source filed them. How the source made its calls, unless noted: active means hit-call score of the fitted dose curve at least 0.9, where 1 is the maximum; inactive means score below 0.9.

System: not listed separately
Assay: CCTE_Shafer_MEA_dev_network_spike_number: CCTE's Neural Network Formation Assay for Number of Network Spikes, Shafer Lab (AID 2284048);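 further: synchronized bursts across electrodes counted on days 5 7 9 12 and integrated as AUC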;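 on AC50: fit as a loss of signal meaning fewer network spikes than DMSO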
Outline: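 Number of network spikes (coordinated firing across electrodes) recorded on days 5, 7, 9 and 12 and summarised as area under the curve. Rat cortical cultures on MEA, continuous compound exposure with full medium/treatment exchange at DIV 5 and 9.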

| SMILES | AC50 | outcome |
| --- | --- | --- |
| CC1=C(/C=C/C(C)=C/C=C/C(C)=C/C(=O)O)C(C)(C)CCC1 | 7.99 µM (active) | – |
| OCCC(F)(F)C(F)(F)C(F)(F)C(F)(F)C(F)(F)C(F)(F)F | – | inactive |
| CC(O)CO (centres undefined) | – | inactive |
| c1ccc2c(c1)Cc1ccccc1-2 | – | inactive |
| CC#C[C@]1(O)CC[C@H]2[C@@H]3CCC4=CC(=O)CCC4=C3[C@@H](c3ccc(N(C)C)cc3)C[C@@]21C | 8.75 µM (active) | inactive |
| CN1CCC[C@H]1c1cccnc1 | – | inactive |
| OCCC(F)(F)C(F)(F)C(F)(F)C(F)(F)C(F)(F)C(F)(F)C(F)(F)C(F)(F)F | – | inactive |
| c1ccc2cc3c(ccc4ccccc43)cc2c1 | – | inactive |
| C=C(C)C(=O)OCCC(F)(F)C(F)(F)C(F)(F)C(F)(F)C(F)(F)C(F)(F)F | – | inactive |
| c1ccc2c(c1)ccc1ccccc12 | – | inactive |

System: not listed separately
Assay: CCTE_Shafer_MEA_dev_network_spike_peak: CCTE's Neural Network Formation Assay for Mean Number of Electrodes in Network Spike, Shafer Lab (AID 2284049);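 on AC50: fitted for loss of signal meaning fewer electrodes in network spikes than DMSO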
Outline: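 Rat cortical primary culture, 1.5 x 10^5 cells/well, 48-well MEA (16 electrodes/well). Dosing day 0 through DIV 12, full media/compound exchange DIV 5, 9. AxIS adaptive spike detection; AUC over days 5/7/9/12; loss-of-signal vs DMSO.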

| SMILES | AC50 | outcome |
| --- | --- | --- |
| CC1=C(/C=C/C(C)=C/C=C/C(C)=C/C(=O)O)C(C)(C)CCC1 | 24.1 µM (active) | – |
| OCCC(F)(F)C(F)(F)C(F)(F)C(F)(F)C(F)(F)C(F)(F)F | – | inactive |
| CC(O)CO (centres undefined) | – | inactive |
| c1ccc2c(c1)Cc1ccccc1-2 | – | inactive |
| CC#C[C@]1(O)CC[C@H]2[C@@H]3CCC4=CC(=O)CCC4=C3[C@@H](c3ccc(N(C)C)cc3)C[C@@]21C | 2.53 µM (active) and 22.2 µM (active) | – |
| CN1CCC[C@H]1c1cccnc1 | – | inactive |
| OCCC(F)(F)C(F)(F)C(F)(F)C(F)(F)C(F)(F)C(F)(F)C(F)(F)C(F)(F)F | 24.2 µM (active) | – |
| c1ccc2cc3c(ccc4ccccc43)cc2c1 | 10 µM (active) | – |
| C=C(C)C(=O)OCCC(F)(F)C(F)(F)C(F)(F)C(F)(F)C(F)(F)C(F)(F)F | – | inactive |
| c1ccc2c(c1)ccc1ccccc12 | – | inactive |

System: DIO2 (gene 1734)
Assay: CCTE_GLTED_hDIO2: CCTE's human Deiodinase 2 (DIO2) Inhibition Assay, Great Lakes Toxicology and Ecology Division (GLTED) Lab (AID 2284050; active means hit-call score of the fitted dose curve at least 0.9, where 1 is the maximum)
Outline: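 Readout: absorbance from Sandell-Kolthoff detection of free iodide released by human DIO2 during a 3 h incubation with chemical. Cell-free format, n=3; activity fitted relative to DMSO negative control.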

| SMILES | AC50 |
| --- | --- |
| CC1=C(/C=C/C(C)=C/C=C/C(C)=C/C(=O)O)C(C)(C)CCC1 | 60.4 µM (active) |
| CCC(=C(c1ccc(O)cc1)c1ccc(OCCN(C)C)cc1)c1ccccc1 | 35.2 µM (active) |
| ClC1=C(Cl)C(Cl)(Cl)C(Cl)=C1Cl | 23.9 µM (active) |
| NC(=O)N(O)[C@@H]1C=C[C@H](Oc2cccc(Oc3ccc(F)cc3)c2)C1 | 36.5 µM (active) |
| CN1CCN(c2ccccc2/C=C2\SCCN(c3ccc(Cl)c(Cl)c3)C2=O)CC1 | 104 µM (active) |
| Cc1oc(-c2ccccc2)nc1CCOc1ccc(C[C@H](Nc2ccccc2C(=O)c2ccccc2)C(=O)O)cc1 | 46.1 µM (active) |
| CCCCCCCCCCCCc1ccccc1S(=O)(=O)O | 72.2 µM (active) |
| CC(=O)NC1(c2cccc(F)c2)CCN(CC[C@@]2(c3ccc(Cl)c(Cl)c3)CN(c3ccccc3)C(=O)CO2)CC1 | 82.6 µM (active) |
| c1ccc2cc3c(ccc4ccccc43)cc2c1 | 70 µM (active) |
| CC(C)(C)c1ccc(O)c(C(C)(C)C)c1 | 159 µM (active) |
| CCCCCCCCCCCCN1CCCC1=O | 138 µM (active) |
| CCCCCCCCCCCCCC[N+](C)(C)C | 24.7 µM (active) |

System: not listed separately
Assay: CCTE_Shafer_MEA_dev_network_spike_duration_std: CCTE's Neural Network Formation Assay for Standard Deviation of Network Spike Duration, Shafer Lab (AID 2284052);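 further: area under curve of spike duration SD across recording days 5 to 12; hits are decreases in network spike duration SD versus DMSO vehicle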
Outline: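 Read-out is the trapezoidal area-under-the-curve across recordings made on days 5, 7, 9 and 12, fitted in the negative direction against DMSO baseline. Neurons were primary rat cortical cells treated from day 0, with treatment renewed at each feed.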

| SMILES | AC50 | outcome |
| --- | --- | --- |
| CC1=C(/C=C/C(C)=C/C=C/C(C)=C/C(=O)O)C(C)(C)CCC1 | 2.98 µM (active) | – |
| OCCC(F)(F)C(F)(F)C(F)(F)C(F)(F)C(F)(F)C(F)(F)F | – | inactive |
| CC(O)CO (centres undefined) | – | inactive |
| c1ccc2c(c1)Cc1ccccc1-2 | – | inactive |
| CC#C[C@]1(O)CC[C@H]2[C@@H]3CCC4=CC(=O)CCC4=C3[C@@H](c3ccc(N(C)C)cc3)C[C@@]21C | 8.66 µM (active) | inactive |
| CN1CCC[C@H]1c1cccnc1 | – | inactive |
| OCCC(F)(F)C(F)(F)C(F)(F)C(F)(F)C(F)(F)C(F)(F)C(F)(F)C(F)(F)F | – | inactive |
| c1ccc2cc3c(ccc4ccccc43)cc2c1 | – | inactive |
| C=C(C)C(=O)OCCC(F)(F)C(F)(F)C(F)(F)C(F)(F)C(F)(F)C(F)(F)F | – | inactive |
| c1ccc2c(c1)ccc1ccccc12 | – | inactive |

System: not listed separately
Assay: CCTE_Shafer_MEA_dev_per_network_spike_spike_number_mean: CCTE's Neural Network Formation Assay for Mean Number of Spikes in a Network Spike, Shafer Lab (AID 2284053);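 on AC50: fitted as decrease in spikes per network spike relative to DMSO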
Outline: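 Continuous twelve-day exposure of developing rat cortical networks grown over 16 microelectrodes per well; spontaneous firing is captured at four time points, and the per-network-spike spike number is integrated over development by trapezoidal AUC.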

| SMILES | outcome | AC50 |
| --- | --- | --- |
| CC1=C(/C=C/C(C)=C/C=C/C(C)=C/C(=O)O)C(C)(C)CCC1 | inactive | – |
| OCCC(F)(F)C(F)(F)C(F)(F)C(F)(F)C(F)(F)C(F)(F)F | inactive | – |
| CC(O)CO (centres undefined) | inactive | – |
| c1ccc2c(c1)Cc1ccccc1-2 | inactive | – |
| CC#C[C@]1(O)CC[C@H]2[C@@H]3CCC4=CC(=O)CCC4=C3[C@@H](c3ccc(N(C)C)cc3)C[C@@]21C | – | 1.38 µM (active) and 15 µM (active) |
| CN1CCC[C@H]1c1cccnc1 | – | 6.37 µM (active) |
| OCCC(F)(F)C(F)(F)C(F)(F)C(F)(F)C(F)(F)C(F)(F)C(F)(F)C(F)(F)F | inactive | – |
| c1ccc2cc3c(ccc4ccccc43)cc2c1 | inactive | – |
| C=C(C)C(=O)OCCC(F)(F)C(F)(F)C(F)(F)C(F)(F)C(F)(F)C(F)(F)F | inactive | – |
| c1ccc2c(c1)ccc1ccccc12 | inactive | – |

System: not listed separately
Assay: CCTE_Shafer_MEA_dev_per_network_spike_spike_percent: CCTE's Neural Network Formation Assay for Percent of Spikes in a Network Spike, Shafer Lab (AID 2284054)
Outline: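 Metric: fraction of spikes falling in a 0.05 s window at network-spike peaks. Recordings were made on days 5, 7, 9 and 12 and collapsed by trapezoidal AUC. Cultures were rat cortical neurons on MEA plates, dosed continuously from plating, re-dosed at media changes.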

| SMILES | AC50 | outcome |
| --- | --- | --- |
| CC1=C(/C=C/C(C)=C/C=C/C(C)=C/C(=O)O)C(C)(C)CCC1 | 26.9 µM (active) | – |
| OCCC(F)(F)C(F)(F)C(F)(F)C(F)(F)C(F)(F)C(F)(F)F | – | inactive |
| CC(O)CO (centres undefined) | – | inactive |
| c1ccc2c(c1)Cc1ccccc1-2 | – | inactive |
| CC#C[C@]1(O)CC[C@H]2[C@@H]3CCC4=CC(=O)CCC4=C3[C@@H](c3ccc(N(C)C)cc3)C[C@@]21C | 3.55 µM (active) and 23.1 µM (active) | – |
| CN1CCC[C@H]1c1cccnc1 | – | inactive |
| OCCC(F)(F)C(F)(F)C(F)(F)C(F)(F)C(F)(F)C(F)(F)C(F)(F)C(F)(F)F | – | inactive |
| c1ccc2cc3c(ccc4ccccc43)cc2c1 | – | inactive |
| C=C(C)C(=O)OCCC(F)(F)C(F)(F)C(F)(F)C(F)(F)C(F)(F)C(F)(F)F | – | inactive |
| c1ccc2c(c1)ccc1ccccc12 | – | inactive |
